# Compound activity as filed in PubChem BioAssay.
# Only some compounds are listed: those with a hit (about 1.5% of all), similar ones and a draw of the others.
# FEN1 inhibitor: inhibitors of human flap endonuclease 1 | Recombinant FEN1 flap cleavage, fluorescence, 15 min | hit rate 0.35% among 390,000 | Potency, µM (doses to about 114 µM), for the others: top-dose activity change, negative = inhibition, hits mostly inhibitors; also: potency is read from the fitted curve at half-maximal effect; nearly all actives have a fitted effect of over 65% in size
#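 FEN1 at 10 nM preincubated with compounds 15 min at room temperature, then flap DNA substrate added at 50 nM final. Signal read at 0 and 15 min; concentration-response fitted with four-parameter Hill equation.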
# RECQ1 inh: inhibitors of human RECQ1 DNA helicase. AID 2549. RECQ1 DNA unwinding, red fluorescence kinetic read. hit rate 0.54% among 240,000. Potency, µM (top dose mostly 57.3 µM), inactives show at the highest dose activity, negative = inhibition, hits mostly inhibitors;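 also: potency is read from the fitted curve at half-maximal effect; plate controls were vehicle for no effect and no enzyme for full effect; nearly all actives have a fitted effect of over 30% in size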
#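 RECQ1T1 50 nM; forked duplex (20 bp + 30-nt ss tails) 200 nM, ATP 2 mM final; pH 8.0, 2 mM MgCl2, 2.5 ug/ml poly(dI-dC); 15 min compound preincubation; discontinuous kinetic read over 2 h at RT.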
# BLM helicase inh: blocks DNA unwinding by human BLM helicase. P54132. recombinant BLM DNA unwinding, fluorescence dequenching. Potency, µM (titrated, usually from 56.1 µM), for inactives: top-dose activity change, negative = inhibition, actives largely listed as inhibitors. hit rate 0.2% among 350,000. AID 2528;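 also: potency is read from the fitted curve at half-maximal effect; plate controls were vehicle for no effect and no enzyme for full effect; nearly all actives have a fitted effect of over 35% in size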
# KAT2A inh: blocks human GCN5L2 histone acetyltransferase; GCN5L2 HAT assay, ThioGlo1 CoA-SH fluorescence; hit rate 0.21% among 390,000; Q92830; Potency, µM (top dose mostly 58.9 µM), inactives show top-dose activity change, negative = inhibition, hits mostly inhibitors; also: potency is read from the fitted curve at half-maximal effect
# Target sequence (Q92830 whole entry, looked up): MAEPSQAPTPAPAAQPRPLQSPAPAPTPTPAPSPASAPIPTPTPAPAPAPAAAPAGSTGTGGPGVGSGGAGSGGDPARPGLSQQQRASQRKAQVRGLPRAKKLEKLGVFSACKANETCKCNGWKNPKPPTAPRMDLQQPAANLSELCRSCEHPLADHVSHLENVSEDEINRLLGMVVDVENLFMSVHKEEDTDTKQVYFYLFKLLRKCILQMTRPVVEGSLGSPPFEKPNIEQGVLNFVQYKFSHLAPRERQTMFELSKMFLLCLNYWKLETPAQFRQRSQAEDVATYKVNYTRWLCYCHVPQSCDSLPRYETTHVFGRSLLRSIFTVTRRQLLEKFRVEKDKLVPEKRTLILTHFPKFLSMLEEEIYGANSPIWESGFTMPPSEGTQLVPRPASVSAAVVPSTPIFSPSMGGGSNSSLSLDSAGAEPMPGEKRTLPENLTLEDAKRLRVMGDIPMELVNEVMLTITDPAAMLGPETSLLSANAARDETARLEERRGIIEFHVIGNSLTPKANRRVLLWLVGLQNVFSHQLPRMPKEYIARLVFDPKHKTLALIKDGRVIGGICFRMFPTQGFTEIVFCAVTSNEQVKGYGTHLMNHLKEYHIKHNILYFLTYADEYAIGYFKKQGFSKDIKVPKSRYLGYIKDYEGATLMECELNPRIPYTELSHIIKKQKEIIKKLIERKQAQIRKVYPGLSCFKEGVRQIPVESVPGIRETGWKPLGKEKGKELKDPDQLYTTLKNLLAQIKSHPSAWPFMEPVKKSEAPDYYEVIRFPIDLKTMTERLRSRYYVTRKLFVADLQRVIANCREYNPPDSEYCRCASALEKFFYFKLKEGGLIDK
#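 Free CoA generated was detected with ThioGlo1 (50uM) fluorescence at Ex340nm/Em540nm, read immediately and after 20 min at room temperature. Enzyme, 20 nM in HEPES pH 7.5 buffer, saw compounds 15 min before adding 75uM H3(1-25) peptide and 70uM acetyl-CoA.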
# APE1 inh: APE1 (human) endonuclease inhibition | hit rate 0.35% among 350,000 | recombinant APE1, TAMRA/BHQ-2 abasic DNA cleavage fluorescence | AID 2517 | Potency, µM (series often up to 65.8 µM), for the others: top-dose activity change, negative = inhibition, most hits filed as inhibitors | P27695;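 also: potency is read from the fitted curve at half-maximal effect; plate controls were vehicle for no effect and reference inhibitor for full effect; nearly all actives have a fitted effect of over 55% in size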
#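 Step 1: APE1 (0.75 nM) with compound, 15 min RT. Step 2: add 50 nM fluorophore/quencher THF duplex. Step 3: three fluorescence reads 60 s apart (525/598 nm); read 3 minus read 1 = reaction progress.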
# PI5P4K alpha inh: inhibitors of human PI5P4K alpha; P48426; PI5P4Kalpha enzyme, ADP-Glo luminescence, 60 min; stronger effect = lower value; max response, %; hit rate 1.2% among 330,000; active = max response of -50% or lower; inconclusive = between -30% and -50%; inactive = -30% or higher; also: value at the top dose of about 77 µM
#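 Enzyme plus substrate dispensed, test compounds pinned in, then ATP (5 microM final) added. After 60 min at RT, ADP-Glo reagent 1 for 45 min and reagent 2 for 30 min preceded luminescence imaging.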
# Active calls of the source: *; i = inactive; u = inconclusive; x = not tested or not shown; [ ] = dose if it differs, or a comment. Unless noted, calls follow the shape of the dose curve; as a rule, active = well fitted curve in the direction sought with a large enough effect; inconclusive = small, poorly fitted or top-dose-only effect, or another doubt; inactive = no such curve, though single readings can be large; an effect the other way counts as inactive or inconclusive. Unless noted, % is scaled to controls: 0 for no effect and ±100 for the full control effect.
SMILES,FEN1 inhibitor,RECQ1 inh,BLM helicase inh,KAT2A inh,APE1 inh,PI5P4K alpha inh
Cc1ccc(C2C(C#N)=C(N)Oc3n[nH]c(-c4ccccc4)c32)o1 (stereo not drawn),-17.0%,2.4%,-4.8%,-2.6%,18.3%,-67.0*
CCCCCCNC(=O)N[C@H](C(=O)NCCC[C@H]1CN2C(=NC[C@H]2C)N1CCC(c1ccccc1)c1ccccc1)C(C)O (stereo partly drawn),x,i,0.7%,7.94µM*,u,x
O=c1c(OC2OC(CO)C(O)C(O)C2O)c(-c2ccc(O)c(O)c2)oc2cc(O)cc(O)c12 (stereo not drawn),u,-16.3%,-1.8%,-2.5%,u,-4.0
O=C(COC(=O)c1ccc([N+](=O)[O-])o1)Nc1cccc2ccccc12,u,-20.9%,0.1%,-2.7%,-5.1%,3.8
CCCOc1ccc(CNC(=O)Cn2cc3c(n2)-c2c(oc(C(=O)N4CCOCC4)c2C)CC3)cc1,6.2%,x,2.3%,-3.3%,x,x
COc1ccc(C(=O)NCCN(C)C)c2nc3ccccc3cc12,14.1µM*,x,x,x,x,14.5
CCOC(=O)c1c(N2C(=O)Nc3ccccc3N2O)n[nH]c1-c1cccc(OC)c1,-4.5%,-10.6%,-11.7%,1.4%,-0.8%,-51.9*
CCOC(=O)C1=C(C)N(CCCC(=O)O)C(=O)NC1c1ccc(Cl)cc1Cl (stereo not drawn),19.0%,x,0.8%,-9.6%,34.7%,-98.4*
CCNc1nc(NCC)n2c(SCC(=O)Nc3ccc(C)c(C)c3)nnc2n1,-7.9%,x,x,-15.7%,u,-8.9
COc1cc(C2OC(=O)c3c2ccc(OC)c3OC)ccc1O (stereo not drawn),x,x,x,-0.8%,-5.8%,x
C#CCOCCOCCOCCNc1nc(N2CCN(C(=O)CCCCCCCCCCNC(=O)[C@H](CCCCN)n3cc(C[C@@H](C)CC)nn3)CC2)nc(N2CCN(C(=O)CCCCCCCCCCNC(=O)[C@@H]([C@H](C)O)n3cc(C)nn3)CC2)n1,31.6µM*,x,x,-4.4%,u,u
Oc1nc(Nc2ccc(F)cc2)sc1/C=C1\C=Nc2ccccc21,-10.3%,i,-10.0%,-2.0%,-0.2%,u
COc1cccc(NC(=O)CSc2nnc(-c3ccco3)c(-c3ccco3)n2)c1,u,x,-25.4%,u,7.3%,-63.2*
Cc1ccc(/C=C(/NC(=O)c2ccccc2)C(=O)NC(Cc2c[nH]c3ccccc23)C(=O)O)cc1 (stereo not drawn),3.8%,x,-8.8%,-1.3%,27.4%,-5.7
O=C(O)CCCCCNC(=O)CSc1nnc(-c2ccc([S+](=O)([O-])N3CCCC3)cc2)n1-c1ccccc1,x,x,x,x,42.8%,x
COc1ccc(-n2c(Cc3cccn3C)nnc2SCC(=O)N2CCCc3ccccc32)cc1,-6.4%,15.8µM*,-5.8%,18.7%,9.8%,x
CCOC(=O)C1=C(O)/C(=C/c2ccccn2)SC1=Nc1ccc(Cl)cc1,-13.9%,-6.5%,-4.7%,-10.6%,-0.5%,12.5
COc1c(O)cc(O)cc1O,x,3.6%,-10.0%,1.0%,15.8µM*,x
Cn1c(N)c(C(=O)COC(=O)Cc2cccs2)c(=O)n(C)c1=O,2.9%,x,x,-0.3%,3.8%,4.9
O=C(/C=C/c1ccccc1)/C=C/c1ccccc1,u,14.1µM*,-12.9%,-11.1%,10.3%,-1.2
COc1ccc(NCc2ccc([N+](=O)[O-])s2)cc1,-24.4%,-4.8%,-6.4%,-2.5%,31.6µM*,6.1
COc1cc(OC)c(/C=C/c2nccc3ccccc23)c(OC)c1,3.98µM*,x,x,x,x,x
CC(C)(C)n1ncc2c(=O)n(Cc3ccccc3C(F)(F)F)cnc21,9.7%,x,x,x,-0.4%,x
CS(=O)(=O)c1nsc2nc(=O)c(/C=C3\C=Nc4ccccc43)c(N)n12,-2.0%,i,-8.0%,-6.2%,-1.0%,-71.9*
O=C(OCc1ccccc1)N1CCN(/[N+]([O-])=N/Oc2ccc([N+](=O)[O-])cc2[N+](=O)[O-])CC1,-4.0%,x,x,x,x,x
SMILES,FEN1 inhibitor,RECQ1 inh,BLM helicase inh,KAT2A inh,APE1 inh,PI5P4K alpha inh
CC1CCN(c2oc(-c3ccc(OCc4ccccc4Cl)cc3)nc2C#N)CC1,-10.6%,x,x,x,x,x
COc1ccccc1-c1cc(-c2ccc(O)cc2)nc(N)c1C#N,-25.0%,x,31.6µM*,-7.7%,26.7µM*,-7.5
COCCCNC(=O)c1cc2c(-c3cccc(OC)c3)nn(C)c2s1,-0.4%,x,-5.9%,u,-13.8%,-0.7
CC1=CC(=O)c2c(O)ccc(O)c2C1=O,x,3.55µM*,17.8µM*,12.6µM*,2µM*,x
CSc1ccc(-c2sc(Nc3ccccc3)n[n+]2-c2ccccc2)cc1,22.4µM*,x,74.8%,u,u,-53.2*
COc1ccccc1-c1nn2c(-c3cc(C)[nH]n3)nnc2s1,-13.4%,x,x,x,x,x
CN(Cc1ccccc1)c1ccc(/C=C/c2nc3ccccc3s2)cc1,35.5µM*,x,x,x,x,x
CCOc1ccc(NC(=O)/C=C\C(=O)N(c2ccc(C(C)C)cc2)C(C(=O)NCc2ccco2)c2ccc(F)cc2)cc1 (stereo not drawn),-1.3%,x,-13.0%,-11.4%,x,x
O=C(O)CN1C(=O)/C(=C\c2ccccc2OCc2ccc(Cl)cc2Cl)SC1=S,-29.8%,x,-21.9%,17.8µM*,30.7%,-24.9
Cc1cc(O)c(C(=O)/C=C/c2ccccc2O)c(=O)o1,-5.8%,x,-0.6%,-0.1%,-22.6%,-5.8
CCOC(=O)C1=C(C)N(CCCC(=O)O)C(=O)NC1c1ccccc1OS(=O)(=O)c1ccc(C)cc1 (stereo not drawn),-4.2%,-2.6%,0.2%,-6.2%,-0.8%,-85.2*
O=C(/C=C/c1cccc(Br)c1)Nc1nn[nH]n1,-7.4%,i,0.6%,-0.1%,0.0%,-68.7*
CCOC(=O)c1c(Nc2ccc(Cl)cc2)sc(/C=C2\C=Nc3ccccc32)c1O,-0.6%,i,-6.7%,-7.2%,u,x
O=C(COC(=O)c1ccc(Cl)c(S(=O)(=O)N2CCCC2)c1)NCc1ccccc1,-3.8%,x,x,-6.2%,7.52µM*,-11.3
C[C@@H](C(=O)Nc1nc(-c2ccccn2)cs1)N1C(=O)C2CCCCC2C1=O (stereo partly drawn),17.9%,8.4%,-4.8%,u,-6.9%,-56.4*
Cc1cc(N2C(=O)C=CC2=O)c([N+](=O)[O-])cc1C,u,-1.5%,-1.9%,20µM*,-1.7%,-56.4*
O=c1[nH]cc(C#Cc2ccccc2)c2ncncc12,-9.8%,x,x,x,x,x
CCOc1cc(/C=C2/C(=N)N3C(=NC2=O)SN=C3S(=O)(=O)C(C)C)ccc1OC(=O)c1ccco1,-8.4%,x,-7.1%,-23.2%,11.7%,-83.1*
COC(=O)C1=C(C(=O)OC)[C@@H]2N(Cc3ccccc3)c3ccccc3[C@@]23C[C@@H](C(=O)OC)N(S(=O)(=O)c2ccc(C#N)cc2)C3=N1,x,4.8%[11.5 µM],-2.5%[12.4 µM],x,-2.7%[12.4 µM],x
CCC(=O)Oc1ccc2c(c1)O/C(=C\c1ccco1)C2=O,-26.0%,-13.5%,1.9%,-5.6%,u,-65.4*
